# KCNQ2 enhance – KCNQ2 (rat) channel potentiation; O88943; CHO-K1 KCNQ2, FluxOR thallium flux fluorescence; stronger effect = higher value; B-score at 10 µM; hit rate 0.54% among 310,000; AID 2239;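 active = fluorescence ratio B-score at least 3 SD of library B-scores, with initial fluorescence B-score within 3 of them, cut at about 5.3 in these data; same plate scores as AID 2156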;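 also: B-score of peak minus minimum over baseline fluorescence ratio after K+ and Tl+ stimulus; positive B-score means potentiation of KCNQ2 with more thallium influx and brighter signal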
# Target sequence (O88943 whole entry, looked up): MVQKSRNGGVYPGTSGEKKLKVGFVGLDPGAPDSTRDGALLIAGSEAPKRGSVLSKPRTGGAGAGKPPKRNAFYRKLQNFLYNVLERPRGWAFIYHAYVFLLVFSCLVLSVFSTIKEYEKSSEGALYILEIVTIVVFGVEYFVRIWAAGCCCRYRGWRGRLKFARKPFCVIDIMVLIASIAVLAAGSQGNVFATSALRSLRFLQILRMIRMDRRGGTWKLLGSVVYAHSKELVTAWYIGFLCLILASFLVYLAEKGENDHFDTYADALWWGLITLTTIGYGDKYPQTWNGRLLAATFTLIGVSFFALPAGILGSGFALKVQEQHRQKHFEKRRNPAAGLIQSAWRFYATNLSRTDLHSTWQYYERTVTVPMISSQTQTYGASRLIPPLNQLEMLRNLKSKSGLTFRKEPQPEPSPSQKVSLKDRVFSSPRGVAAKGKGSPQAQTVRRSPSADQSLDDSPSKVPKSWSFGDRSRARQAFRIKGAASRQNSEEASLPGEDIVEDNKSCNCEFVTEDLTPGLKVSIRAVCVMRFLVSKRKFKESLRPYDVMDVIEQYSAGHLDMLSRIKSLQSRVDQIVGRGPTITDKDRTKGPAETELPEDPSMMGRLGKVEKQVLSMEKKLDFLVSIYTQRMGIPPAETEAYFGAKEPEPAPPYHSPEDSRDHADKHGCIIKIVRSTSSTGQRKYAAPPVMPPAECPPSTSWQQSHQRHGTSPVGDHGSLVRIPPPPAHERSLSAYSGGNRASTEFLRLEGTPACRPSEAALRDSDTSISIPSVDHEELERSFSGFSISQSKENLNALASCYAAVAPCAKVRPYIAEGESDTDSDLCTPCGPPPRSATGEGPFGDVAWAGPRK
# KCNQ2 block – KCNQ2 (rat) channel inhibition | O88943 | CHO-K1 KCNQ2, FluxOR thallium flux, 20 min; stronger effect = lower value | B-score at 10 µM | hit rate 1.1% among 310,000 | AID 2156;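 active = fluorescence ratio B-score at most minus 3 library SDs, with starting brightness B-score within 2 library SDs, cut at about -5.5 in these data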
# KCNQ2 block conf – confirmation of rat KCNQ2 potassium channel inhibitors; shares compounds with KCNQ2 block; hit rate 57% among 1,000; activity change, negative = inhibition, % at 10 µM; KCNQ2-expressing cells, thallium flux, inhibition; stronger effect = lower value;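 also: 0% = vehicle wells and values are ratio percent relative to vehicle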
# KCNQ1 spec – KCNQ2 inhibitor that also affects human KCNQ1 channel; AID 493026; shares compounds with KCNQ2 block; hit rate 15% among 1,000; activity change, negative = inhibition, % at 10 µM; KCNQ1-expressing cells, FluxOR thallium flux fluorescence; stronger effect = lower value;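 active = activity change at least 3 SD of negative controls below their mean in both duplicate wells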;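 also: CHO cells stably transfected with KCNQ1 and depolarized by potassium stimulus; peak minus minimum fluorescence over baseline after thallium addition; 0% = vehicle negative control and -100% = blank without thallium stimulus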
# CHO parental ctr – activity in parental CHO cells lacking KCNQ2; activity change, % at 10 µM; shares compounds with KCNQ2 block; AID 493029; thallium flux counter-screen; stronger effect = lower value; hit rate 14% among 1,000;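 also: 0% = vehicle negative controls with stimulus buffer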
# KCNQ2 inh confirm – confirmation of rat KCNQ2 potassium channel inhibitors; shares compounds with KCNQ2 block; calls only at 10 µM; hit rate 49% among 550; KCNQ2-expressing cells, automated patch clamp current
# Active calls of the source: *; i = inactive; · = no result shown; + = active, no number. Rows were chosen to be rich in hits. Some 1.6% of all compounds tested hit in one or more screens of this group. Unless noted, no rule for the calls is given here.
SMILES,KCNQ2 enhance,KCNQ2 block,KCNQ2 block conf,KCNQ1 spec,CHO parental ctr,others
CSc1nc(Cl)c(Cc2ccc(OC(C)C)cc2)c(N2CCOCC2)n1,-11.1,-11.1*,i,i,i,
COc1cccc(Oc2ccc(C(F)(F)F)cc2NC(=O)c2cccc(F)c2)c1,-7.13,-7.13*,-26.0%*,i,i,KCNQ2 inh confirm=i
O=C(CN(Cc1ccccc1)S(=O)(=O)c1ccc(F)cc1)NCCC1=CCCCC1,·,i,·,·,·,
Cn1c(-c2ccc(F)cc2)cnc1NCc1cccc(F)c1,·,i,·,·,·,
Clc1ccccc1C(c1ccccc1)(c1ccccc1)n1ccnc1,-7.58,-7.58*,-36.0%*,-30.5%*,-24.0%*,KCNQ2 inh confirm=i
O=C(CN1CCN(S(=O)(=O)c2ccc(F)cc2)CC1)NC1CCCC1,1.98,i,·,·,·,
Cc1cccc(NC(=O)C2(c3ccccc3)CC2(Cl)Cl)c1 (configuration not stated),·,i,·,·,·,
CCc1nc2ccccc2c(C(=O)Nc2cc(C)ccc2C)c1C,-7.46,-7.46*,i,i,i,
O=C(Nc1nc(COc2ccccc2)cs1)C1CCC1,0.65,i,·,·,·,
Cc1ccc(C(=O)NCCN2C3=NC[C@H](C(C)C)N3C[C@H]2Cc2ccc(O)cc2)cc1Br,·,i,·,·,·,
Cc1ccc(S(=O)(=O)N2CCCC(C(=O)NC3CC3)C2)cc1 (configuration not stated),2.24,i,·,·,·,
O=C(CCC(=O)Nc1ccc(Br)cc1)N/N=C/c1ccc(F)cc1,·,i,·,·,·,
Cc1ccc(S(=O)(=O)n2nc(-c3ccc(Cl)cc3)nc2NCc2ccco2)cc1,-9.31,-9.31*,i,i,i,
Cc1cc(NC(=S)Nc2cccc3ccccc23)n[nH]1,·,i,·,·,·,
Cc1ccc(OC(F)F)c(NC(=O)Nc2ccc3c(c2)OCO3)c1,1.05,i,·,·,·,
Cc1ccc(-c2cc(C(=O)N3CCCCC3)c3ccccc3n2)cc1C,-9.31,-9.31*,-36.5%*,i,i,KCNQ2 inh confirm=+
Cc1c(C)n(C(=O)CSc2nncn2C)c2ccccc12,·,i,·,·,·,
O=C(OCc1ccc(Br)cc1)c1ccncc1,0.01,i,·,·,·,
CCN1C(C(=O)c2ccccc2)=C(Nc2ccccc2C)c2ccccc2S1(=O)=O,-6.93,-6.93*,-33.5%*,-27.0%*,i,KCNQ2 inh confirm=i
COc1ccc2c(c1)C1(Nc3ccccc3-c3nc4ccccc4n31)C(=O)N2 (configuration not stated),·,i,·,·,·,
CN(C)/C=C1/N=C(c2ccccc2)OC1=O,1.39,i,·,·,·,
COc1cc(/C=C/C(=O)OCc2c(C)noc2C)ccc1OC(F)F,4.16,i,·,·,·,
COC(=O)c1cn(C(=O)c2ccc(F)cc2)c2ccccc12,·,i,·,·,·,
Cc1ccc2c(C)c(C(=O)N3CCN(c4ncccn4)CC3)oc2c1C,-8.62,-8.62*,-29.0%*,i,i,KCNQ2 inh confirm=+
Cc1ccc(/C(N)=N/OC(=O)N2c3ccccc3Sc3ccccc32)cc1,-8.51,-8.51*,-26.5%*,i,i,KCNQ2 inh confirm=+
SMILES,KCNQ2 enhance,KCNQ2 block,KCNQ2 block conf,KCNQ1 spec,CHO parental ctr,others
CCn1c(C)nc2cc(C(=O)NNS(=O)(=O)c3cc(Br)ccc3Br)ccc21,·,i,·,·,·,
O=C(CSc1nnc(-c2ccco2)n1Cc1ccccc1)OC1CCCCC1,-9.37,-9.37*,-34.5%*,i,i,KCNQ2 inh confirm=+
O=C(CCN1CCCC1Cc1ccccc1)c1ccc2c(c1)OCCO2 (configuration not stated),-7.9,-7.9*,-35.0%*,-29.5%*,-24.5%*,KCNQ2 inh confirm=+
CCOC(=O)c1c(-c2ccc(C)cc2)csc1NC(=O)C1CCCO1 (configuration not stated),0.38,i,·,·,·,
CCCCSc1nnc(-c2ccc(NC(=O)CCc3ccccc3)cc2)n1C,0.71,i,·,·,·,
COc1ccccc1C(=O)Nc1ccccc1C(=O)NC1CCCCC1,0.1,i,·,·,·,
COc1cc2c(cc1OC)C1=C(C#N)COCN1CC2,0.7,i,·,·,·,
CCCN(CCC)CCNC(=O)c1cc2c(-c3ccc(Cl)cc3)nn(C)c2s1,-7.3,-7.3*,-34.0%*,i,i,KCNQ2 inh confirm=i
Fc1cccc(Cn2ccc(-c3ccc4c(c3)OCO4)n2)c1,·,i,·,·,·,
COc1ccc(-c2nc(CSCC(=O)NC3CCCc4ccccc43)c(C)o2)cc1OC (configuration not stated),-10.2,-10.2*,i,i,i,
CCc1ccc(NC(=O)Cc2ccc(NC3=NC4CS(=O)(=O)CC4S3)cc2)cc1 (configuration not stated),·,i,·,·,·,
O=C(NNC(=O)c1ccc(Br)s1)NC1CCCCC1,0.26,i,·,·,·,
CCCn1c(=O)c(C(=O)NCc2cccnc2)c(O)c2ccccc21,·,i,·,·,·,
Cc1cc(C(=O)Nc2cccc3ccccc23)c(C)o1,1.67,i,·,·,·,

# Compound activity deposited in PubChem by Johns Hopkins Ion Channel Center.
